The whole screen tested about 2,800 compounds, of which fewer than 10 were called active. Inconclusive results (about 7%) are left out. A selection follows. A number with no mark means an inactive call. The call rests on the fitted dose curve; in most records, active means well fitted inhibition curve with a large enough effect; inconclusive means small, poorly fitted or top-dose-only effect; inactive means no such curve, though single readings can be large or run the other way.
biological target: Metallo-beta-lactamase type 2 (Klebsiella pneumoniae) (UniProt C7C422); experiment: qHTS to identify inhibitors of the New Delhi Metallo-beta-lactamase (NDM): Nitrocefin screen against the machine-based learning selections.; on activity, negative = inhibition: % of control where 0% means no effect; details: NDM-1 enzyme, nitrocefin hydrolysis, absorbance 485 nm; series mostly up to 38.4 µM; activity, negative = inhibition: at the top concentration
Description: Assay Submitter (PI): James Inglese Ph.D., Patricia Dranchak Ph.D., Mahesh Aitha Ph.D. Assay Development and Screening Technology Laboratory (ADST) National Center for Advancing Translational Sciences (NCATS), Rockville, MD National Institute of Health (NIH), Bethesda, Maryland The metallo-beta-lactamases (MBL) are a main antibiotic resistance mechanism evolved by bacteria. There is an urgent clinical need for MBL inhibitors to mitigate this growing threat. To support a machine-based learning study, qHTS has been used to experimentally test inhibitors identified by prediction tools.
PROTOCOL TABLE (as described by Inglese et al., 2007) SEQUENCE No. (e.g., 1, 2, 3, etc.); […] (e.g., enzyme, Incubation, Reagent, etc.); VALUE; DESCRIPTION Primary Screen 1; NDM-1; 4 uL of 3 nM enzyme [2 nM final] in 50 mM HEPES (pH 7.0), 1 uM […], 0.01% Tween20; Use BioRaptr to dispense into two sets of Aurora black, clear bottom high base 1536-well plates 2; Compounds; 23 nL; Use Pin Tool (Wako) to transfer DMSO control and library compounds in DMSO 3; Incubate; >30 min 4a; Reagent; 2 uL of 50 uM nitrocefin [16.7 uM final] to one set of assay plates 4b; Reagent; 2 uL of 150 uM meropenem [50 uM final] to second set of assay plates 5a; Incubate; 15 min 5b; Incubate; 30 min 6a; Detector; Absorbance at 485 nm (bandwidth = 5 nm, 25 flashes/well) on Tecan Infinity 6b; Detector; Absorbance at 300 nm (bandwidth = 5 nm, 25 flashes/well) on Tecan Infinity NOTES (numbers refer to sequence above) 1; Column 1 of each plate received assay buffer without enzyme and columns 2-48 received enzyme for a final assay concentration of 2 nM. 2; Control plate contained DMSO in columns 1, 2, 3, and 4. 3; Compound interaction with enzyme. 4; Nitrocefin and meropenem substrates were prepared in the same assay buffer as step 1 for a final assay concentration of 16.7 uM and 50 uM, respectively, and added to all wells across respective sets of assay plates. 5; Default reader settings were applied for absorbance read at 485 nm (nitrocefin) or 300 nm (meropenem), bandwidth = 5 nm, 25 flashes/well. References: Inglese J, Shamu CE, Guy RK. 2007. Reporting data from high-throughput screening of small-molecule libraries. Nat Chem Biol. doi:10.1038/nchembio0807-438 Yasgar A, Shinn P, Jadhav A, Auld D, Michael S, Zheng W, Austin CP, Inglese J, Simeonov A. 2008. Compound Management for Quantitative High-Throughput Screening. J Lab Autom 13:79 - 89. doi:10.1016/j.jala.2007.12.004
Potency means the concentration at half of the fitted maximal effect.

Metallo-beta-lactamase type 2 (Klebsiella pneumoniae), sequence (C7C422 whole entry, looked up): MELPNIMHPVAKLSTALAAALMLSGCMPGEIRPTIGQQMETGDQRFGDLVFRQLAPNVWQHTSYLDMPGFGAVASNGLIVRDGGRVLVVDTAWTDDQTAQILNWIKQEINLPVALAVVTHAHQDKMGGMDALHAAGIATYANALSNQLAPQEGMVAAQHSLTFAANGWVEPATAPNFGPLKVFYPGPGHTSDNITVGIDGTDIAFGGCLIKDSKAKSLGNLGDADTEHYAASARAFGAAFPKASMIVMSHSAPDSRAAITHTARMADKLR

Row | SMILES | activity, negative = inhibition | Potency
1 | Cc1ccc(O)c(CN2CC[C@@H](c3ccc(F)cc3)[C@H](O)C2)c1 | -5.08% | 
2 | O=S(=O)(c1ccc(F)cc1)N1CCCC(Cc2noc(-c3cnccn3)n2)C1 (stereo not given) | -2.02% | 
3 | COc1ccc(OC)c(CN2CCC3(CC2)Nc2ccccc2NC3=O)c1 | -1.47% | 
4 | O=C(C1CC1)N1CCC2(CC1)CCN(CCc1ccccc1)c1ccccc1O2 | 49.1% | 
5 | CCN(CC)C(=O)C[C@@H]1c2nc(NC(=O)N3CCOCC3)sc2C[C@@H]2[C@](C)(CO)[C@H](O)CC[C@]21C | 7.87% | 
6 | Cc1c(CN2C[C@@H](COc3ccccc3)[C@H](C(N)=O)C2)cnn1C | 2.24% | 
7 | O=c1[nH]nc(CNCC2(O)CCCNC2)c2ccccc12 (stereo not given) | -13.4% | 
8 | Clc1cccc(-c2cnc([C@@H]3COCCN3Cc3cnc[nH]3)[nH]2)c1 |  | 13.7 µM (active)
9 | CCOCCn1nc(C)cc1C(=O)N1C[C@@H](C)[C@](O)(C2CC2)C1 | -0.533% | 
10 | COC(=O)[C@H]1CN(C(=O)c2cccnc2)CCN1C(=O)C1CCCCC1 | 2.03% [at 57.5 µM] | 
11 | O=C(Cc1c[nH]c2ncc(-c3ccccc3F)cc12)NCc1cccnc1 | 1.05% [at 57.5 µM] | 
12 | CC(O)c1cc2n(n1)CCN(C1CCN(C(=O)c3cnccn3)CC1)C2 (stereo not given) | 29% | 
13 | O=C(N[C@@H]1CCN(Cc2cccc3nonc23)C[C@H]1O)c1cccnc1 | -1.15% | 
14 | O=C(O)[C@]12CCCN[C@@H]1CCN(Cc1cnc(-c3ccccn3)nc1)C2 | 3.6% | 
15 | COc1ccc(OC)c(CNC(=O)Cc2cccn2-c2ccc(C)cc2)c1 | -4.62% | 
16 | CN1C(=O)C(c2ccccc2)CC12CCN(C(=O)c1cccc(F)c1)CC2 (stereo not given) | 5.03% | 
17 | O=C(Cc1c[nH]c2ncc(-c3ccc(Cl)cc3)cc12)NCc1cccnc1 | 5.86% [at 57.5 µM] | 
18 | CS(=O)(=O)N1CC(C(=O)Nc2ccc(N3CCOCC3)cc2)C2(CCCCC2)C1 (stereo not given) | -0.109% | 
19 | Cc1ccc(C)c(-c2cc(C(=O)N3CCCC3c3nncn3C(C)C)[nH]n2)c1 (stereo not given) | 2.36% | 
20 | O=C1Nc2cc(Cl)ccc2C(=O)N2CCN(C(=O)c3ccccc3)C[C@H]12 | -14.3% [at 57.5 µM] | 
21 | Cc1ccc(-n2nc(C)c([C@@H]3C=C[C@@H](NCc4cccc(C#N)c4)C3)c2C)cc1Cl | 2.91% [at 57.5 µM] | 
22 | Cc1noc(C)c1S(=O)(=O)N1CCCN(Cc2ccncc2)C(c2ccccc2)CC(=O)NCC1 (stereo not given) | 7.54% | 
23 | Cc1nnc(-c2cc(N3CCN(c4ccccn4)CC3)ccn2)n1C1CCCCC1 | -1.57% [at 57.5 µM] | 
24 | O=C(CCCc1ccccc1)N[C@@H]1CN(c2ccncn2)C[C@H]1CO | -4.2% | 
25 | O=C(NCc1cc2n(n1)CCN(C1CCCCC1)C2)c1cnn2ccccc12 | -7.31% | 
26 | Cc1ccc(NC(=O)N[C@@H]2C=C(C(=O)N[C@H](CC(C)C)C(N)=O)C[C@@H](O)[C@@H]2O)cc1 | 2.2% [at 57.5 µM] | 
27 | CN(C)Cc1cn(C[C@H]2C[C@@H](NC(=O)c3nc4ccccc4s3)[C@H](O)[C@@H]2O)nn1 | -6.95% | 
28 | Cc1cncc(C(=O)N2CC[C@@H](c3ccc4ccccc4c3)[C@H](O)C2)c1 | -1.9% | 

Row | SMILES | activity, negative = inhibition | Potency
29 | COC(=O)c1ccc2nc(C[C@@H]3C[C@@H](C(C)C)[C@H](CN(C)C)C=C3C)[nH]c2c1 | -8.3% [at 57.5 µM] | 
30 | Cc1ccc(C(=O)NC2CCN(c3ccc(F)cc3)C2=O)s1 (stereo not given) | -2.33% | 
31 | O=C(c1ccccc1Cl)N1CCCC(c2nn(-c3ccccc3)c(=O)[nH]2)C1 (stereo not given) | -3.71% | 
32 | COc1ncccc1C(=O)N1CCc2c(nc(-c3cccnc3)[nH]c2=O)C1 | 3.94% | 
33 | O=C(O)[C@]12CCCN[C@@H]1CCN(Cc1ccc(-c3ccccn3)cc1)C2 | -17.4% | 
34 | CCn1cnnc1CC1CCN(C(=O)NC)C1 (stereo not given) | 9.39% | 
35 | C[C@@H](c1ccccc1)N1C(=O)[C@@H]2CN(C(=O)c3ccco3)CCN2C1=O | -7.93% [at 57.5 µM] | 
36 | CC[C@H]1CN(C(C)=O)CC[C@H]1CC(=O)NC(C)C | -1.15% [at 76.7 µM] | 
37 | Cc1noc2c(-c3cccc(O)c3)cc(-c3cccs3)nc12 | 1.99% [at 57.5 µM] | 
38 | CC(C)NC(=O)N1CCN(C(=O)N2CCOCC2)[C@@H](C(=O)N[C@H](Cc2c[nH]c3ccccc23)C(N)=O)C1 | -10.8% | 
39 | CCOC(=O)C[C@@H]1C[C@@H](C(C)C)[C@H](CNC(=O)c2ccc(C#N)cc2)C=C1C | 0.154% [at 57.5 µM] | 
40 | CN1CCOc2c(C(=O)NCCC(N)=O)cc(-c3ccccc3O)cc21 | -0.0482% [at 57.5 µM] | 
41 | Oc1ccccc1CN1CCOC[C@H]1c1ncc(-c2cccc(Cl)c2)[nH]1 | -3.86% [at 57.5 µM] | 
42 | C[C@@H](c1ccccc1)N1C(=O)[C@@H]2CN(C(=O)c3ccc(N(C)C)cc3)CCN2C1=O | 2.81% [at 57.5 µM] | 
43 | COc1ccc(CN2CCOc3ccc(C(=O)NCc4ccc(C)cc4)cc3C2)c(OC)c1 | -0.698% | 
44 | Cc1cccc(N(CC(=O)N[C@H]2CC[C@H]2NC2CCCC2)S(C)(=O)=O)c1 | -5.09% | 
45 | COC(=O)[C@H](NC(=O)[C@@H]1C[C@@H](NC(=O)c2ccncc2)CCN1S(=O)(=O)c1ccc(OC)cc1)C(C)C | -3.06% | 
46 | Cc1ccc2c(n1)N(C)[C@H](CO)CCN(Cc1cccnc1)C2 | 4.8% [at 57.5 µM] | 
47 | CC(C)(C)CC(=O)N1CC[C@H]2CC(=O)N(Cc3cccnc3)CC[C@H]2C1 | 2.57% [at 57.5 µM] | 
48 | CN1CCOc2c(C(=O)NCc3cccnc3)cc(-c3ccccc3O)cc21 | 0.182% [at 57.5 µM] | 
49 | OC(c1ccccc1)c1nc(Nc2ccc(C(F)(F)F)cc2)n[nH]1 (stereo not given) | 7.39% [at 57.5 µM] | 
50 | O=c1ncn(Cc2ccccc2)c2ccc(-c3ccc(O)c(F)c3)nc12 | 4.77% [at 57.5 µM] | 
51 | COc1ccccc1C(O)c1nc(Nc2ccc(C(C)C)cc2)n[nH]1 (stereo not given) | 7.45% [at 57.5 µM] | 
52 | COc1cc(=O)n2c(c1C(=O)NC1CCCCCC1)CCCC2 | 0.186% | 
53 | CN1CCCC1c1nc(C2CN(C(=O)c3ccsc3)C2)no1 (stereo not given) | -1.68% | 
54 | COc1cc(CNC(=O)CCC2CCN(S(=O)(=O)c3ccccc3)CC2)cc(OC)c1 | -10.9% | 
55 | CC(C)C(=O)N[C@H]1[C@H](O)[C@H](O)C[C@@H]1c1cccnc1 | 2.09% [at 76.7 µM] | 
